# Results taken from the supplement of paper PMC10037445.
# “And” between values parts separate entries of the source, which are not always exact repeats. Equal entries are not always repeated. Whole data set: some 2,900 compounds, median “NF-kB SEAP reporter activity, fold change vs agonist alone” near 0.99, cut for the highest 2% near 2.6. What follows is part of a selection rich in the highest values, with near analogues and random picks from the rest.
# Columns and labels:
# RAW-Dual [1] = assay: NF-kB SEAP reporter activity, fold change vs agonist alone; cytotoxicity flag (confluency mask): not cytotoxic; higher = enhanced NF-kB activity
# How it was run: (§1)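 After 50 nL of library stock was delivered by pin tool to RAW-Dual macrophages (50,000 cells/well, DMEM, 384-well plates), a PRR agonist was added 1 h later and the plates were kept at 37 °C, 5% CO2. Twenty hours later, IRF was read from supernatant by QuantiLuc luminescence and NF-κB by QuantiBlue absorbance at 620 nm. Reporter activity is stated as fold change over agonist-alone wells. Wells with IncuCyte confluency under 70% of agonist controls in both mask sets were counted as cytotoxic.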
# RAW-Dual [2] = assay: NF-kB SEAP reporter activity, fold change vs agonist alone; higher = enhanced NF-kB activity; conditions: library stock concentration (final ~1000-fold dilution): 10 mM
# How it was run: as §1
# RAW-Dual [3] = assay: NF-kB SEAP reporter activity, fold change vs agonist alone; cytotoxicity flag (confluency mask): cytotoxic (confluency <70% of control); higher = enhanced NF-kB activity
# How it was run: as §1
# [4] = agonist: ODN 1826 (TLR9) 0.5 ug/mL
# [5] = agonist: Pam2CSK4 (TLR2/6) 0.1 ug/mL
# [6] = agonist: Pam3CSK4 (TLR2/1) 0.1 ug/mL
# [7] = cytotoxicity flag (confluency mask): not cytotoxic, agonist: Imiquimod (TLR7) […]
# [8] = cytotoxicity flag (confluency mask): not cytotoxic, agonist: MPLA (TLR4) […]
# [9] = cytotoxicity flag (confluency mask): cytotoxic (confluency <70% of control), agonist: MPLA (TLR4) […]
# [10] = cytotoxicity flag (confluency mask): cytotoxic (confluency <70% of control), agonist: Imiquimod (TLR7) […]
smiles,measurement,setting,value
Cn1cc(Nc2nccc(N3CC4CCC(C3)N4C(=O)C3CC3(F)F)n2)cn1 (centres undefined) (library stock concentration (final ~1000-fold dilution): 10 mM),NF-kB SEAP reporter activity,RAW-Dual [1]; agonist: LPS (TLR4) 0.1 ug/mL,0.973
same,NF-kB SEAP reporter activity,RAW-Dual [1]; [4],1.3
same,NF-kB SEAP reporter activity,RAW-Dual [1]; [5],1.69
same,NF-kB SEAP reporter activity,RAW-Dual [1]; [6],2.02
Cn1cc(Nc2nccc(N3CC4CCC(C3)N4C(=O)C3CC3(F)F)n2)cn1 (centres undefined),NF-kB SEAP reporter activity,RAW-Dual [2]; [7],1.19
same,NF-kB SEAP reporter activity,RAW-Dual [2]; [8],0.995
CC(NCCC(c1ccccc1)c1ccccc1)c1ccccc1.Cl (centres undefined) (library stock concentration (final ~1000-fold dilution): 10 mM),NF-kB SEAP reporter activity,RAW-Dual [3]; agonist: LPS (TLR4) 0.1 ug/mL,1.18
same,NF-kB SEAP reporter activity,RAW-Dual [3]; [4],0.723
same,NF-kB SEAP reporter activity,RAW-Dual [3]; [5],0.754
same,NF-kB SEAP reporter activity,RAW-Dual [3]; [6],0.637
CC(NCCC(c1ccccc1)c1ccccc1)c1ccccc1.Cl (centres undefined),NF-kB SEAP reporter activity,RAW-Dual [2]; [9],1.24
CCCCCCCCCCCC(CC1OC(=O)C1CCCCCC)OC(=O)C(CC(C)C)NC=O (centres undefined) (library stock concentration (final ~1000-fold dilution): 10 mM),NF-kB SEAP reporter activity,RAW-Dual [1]; agonist: LPS (TLR4) 0.1 ug/mL,1.07
same,NF-kB SEAP reporter activity,RAW-Dual [1]; [4],1.02
same,NF-kB SEAP reporter activity,RAW-Dual [1]; [5],0.959
same,NF-kB SEAP reporter activity,RAW-Dual [1]; [6],0.978
CCCCCCCCCCCC(CC1OC(=O)C1CCCCCC)OC(=O)C(CC(C)C)NC=O (centres undefined),NF-kB SEAP reporter activity,RAW-Dual [2]; [7],0.823
same,NF-kB SEAP reporter activity,RAW-Dual [2]; [8],0.902
CN(C)C/C=C/C(=O)Nc1ccc(C(=O)Nc2cccc(Nc3ncc(Cl)c(-c4c[nH]c5ccccc45)n3)c2)cc1.Cl.Cl,NF-kB SEAP reporter activity,RAW-Dual [2]; [10],0.142
same,NF-kB SEAP reporter activity,RAW-Dual [2]; [9],0.258
CN(C)C/C=C/C(=O)Nc1ccc(C(=O)Nc2cccc(Nc3ncc(Cl)c(-c4c[nH]c5ccccc45)n3)c2)cc1.Cl.Cl (library stock concentration (final ~1000-fold dilution): 10 mM),NF-kB SEAP reporter activity,RAW-Dual [3]; agonist: LPS (TLR4) 0.1 ug/mL,0.242
same,NF-kB SEAP reporter activity,RAW-Dual [3]; [4],0.189
same,NF-kB SEAP reporter activity,RAW-Dual [3]; [5],0.0773
same,NF-kB SEAP reporter activity,RAW-Dual [3]; [6],0.176
N#Cc1ccnc(N2C(=O)CCC2C(=O)N(c2cncc(F)c2)C(C(=O)NC2CC(F)(F)C2)c2ccccc2Cl)c1 (centres undefined),NF-kB SEAP reporter activity,RAW-Dual [2]; [7],1.14
same,NF-kB SEAP reporter activity,RAW-Dual [2]; [8],1.16
N#Cc1ccnc(N2C(=O)CCC2C(=O)N(c2cncc(F)c2)C(C(=O)NC2CC(F)(F)C2)c2ccccc2Cl)c1 (centres undefined) (library stock concentration (final ~1000-fold dilution): 10 mM),NF-kB SEAP reporter activity,RAW-Dual [1]; agonist: LPS (TLR4) 0.1 ug/mL,1.37
same,NF-kB SEAP reporter activity,RAW-Dual [1]; [4],1.16
same,NF-kB SEAP reporter activity,RAW-Dual [1]; [5],0.753
same,NF-kB SEAP reporter activity,RAW-Dual [1]; [6],0.775
COC(=O)C1=C(C)NC(C)=C(C(=O)OC)C1c1ccccc1[N+](=O)[O-] (library stock concentration (final ~1000-fold dilution): 10 mM),NF-kB SEAP reporter activity,RAW-Dual [1]; agonist: LPS (TLR4) 0.1 ug/mL,2.15
same,NF-kB SEAP reporter activity,RAW-Dual [1]; [4],1.42
same,NF-kB SEAP reporter activity,RAW-Dual [1]; [5],1.5
same,NF-kB SEAP reporter activity,RAW-Dual [1]; [6],1.37
COC(=O)C1=C(C)NC(C)=C(C(=O)OCC(C)C)C1c1ccccc1[N+](=O)[O-] (centres undefined),NF-kB SEAP reporter activity,RAW-Dual [2]; [7],0.706
same,NF-kB SEAP reporter activity,RAW-Dual [2]; [8],0.773
CCOC(=O)C1=C(COCCN)NC(C)=C(C(=O)OC)C1c1ccccc1Cl (centres undefined) (library stock concentration (final ~1000-fold dilution): 10 mM),NF-kB SEAP reporter activity,RAW-Dual [3]; agonist: LPS (TLR4) 0.1 ug/mL,2.23 and 2.05
same,NF-kB SEAP reporter activity,RAW-Dual [3]; [4],0.736 and 1.01
same,NF-kB SEAP reporter activity,RAW-Dual [3]; [5],0.785 and 0.751
same,NF-kB SEAP reporter activity,RAW-Dual [3]; [6],0.888 and 1.41
CCOC(=O)C1=C(COCCN)NC(C)=C(C(=O)OC)C1c1ccccc1Cl.O=S(=O)(O)c1ccccc1 (centres undefined) (library stock concentration (final ~1000-fold dilution): 10 mM),NF-kB SEAP reporter activity,RAW-Dual [3]; agonist: LPS (TLR4) 0.1 ug/mL,2.27
same,NF-kB SEAP reporter activity,RAW-Dual [3]; [4],0.532
same,NF-kB SEAP reporter activity,RAW-Dual [3]; [5],0.907
same,NF-kB SEAP reporter activity,RAW-Dual [3]; [6],0.924
CCCC(=O)OCOC(=O)C1=C(C)NC(C)=C(C(=O)OC)C1c1cccc(Cl)c1Cl (centres undefined),NF-kB SEAP reporter activity,RAW-Dual [2]; [7],1.02
same,NF-kB SEAP reporter activity,RAW-Dual [2]; [8],0.958
COC(=O)C1=C(C)NC(C)=C(C(=O)OCC(C)C)C1c1ccccc1[N+](=O)[O-] (centres undefined) (library stock concentration (final ~1000-fold dilution): 10 mM),NF-kB SEAP reporter activity,RAW-Dual [1]; agonist: LPS (TLR4) 0.1 ug/mL,0.885
same,NF-kB SEAP reporter activity,RAW-Dual [1]; [4],0.605
same,NF-kB SEAP reporter activity,RAW-Dual [1]; [5],0.675
same,NF-kB SEAP reporter activity,RAW-Dual [1]; [6],0.706
COC(=O)C1=C(C)NC(C)=C(C(=O)OC)C1c1ccccc1[N+](=O)[O-],NF-kB SEAP reporter activity,RAW-Dual [2]; [7],1.59
same,NF-kB SEAP reporter activity,RAW-Dual [2]; [8],1.35
CCCC(=O)OCOC(=O)C1=C(C)NC(C)=C(C(=O)OC)C1c1cccc(Cl)c1Cl (centres undefined) (library stock concentration (final ~1000-fold dilution): 10 mM),NF-kB SEAP reporter activity,RAW-Dual [1]; agonist: LPS (TLR4) 0.1 ug/mL,0.954
same,NF-kB SEAP reporter activity,RAW-Dual [1]; [4],1.19
same,NF-kB SEAP reporter activity,RAW-Dual [1]; [5],0.911
same,NF-kB SEAP reporter activity,RAW-Dual [1]; [6],1.1
CCOC(=O)C1=C(C)NC(C)=C(C(=O)OC)C1c1cccc(Cl)c1Cl (centres undefined) (library stock concentration (final ~1000-fold dilution): 10 mM),NF-kB SEAP reporter activity,RAW-Dual [1]; agonist: LPS (TLR4) 0.1 ug/mL,0.607
same,NF-kB SEAP reporter activity,RAW-Dual [1]; [4],0.648
same,NF-kB SEAP reporter activity,RAW-Dual [1]; [5],0.408
same,NF-kB SEAP reporter activity,RAW-Dual [1]; [6],0.423
CCOC(=O)C1=C(COCCN)NC(C)=C(C(=O)OC)C1c1ccccc1Cl.O=S(=O)(O)c1ccccc1 (centres undefined),NF-kB SEAP reporter activity,RAW-Dual [2]; [10],2.53
same,NF-kB SEAP reporter activity,RAW-Dual [2]; [9],2.58
CCOC(=O)C1=C(C)NC(C)=C(C(=O)OC)C1c1cccc(Cl)c1Cl (centres undefined),NF-kB SEAP reporter activity,RAW-Dual [2]; [7],1.53
same,NF-kB SEAP reporter activity,RAW-Dual [2]; [8],0.952
CCC1OC(=O)C(C)C(OC2CC(C)(OC)C(O)C(C)O2)C(C)C(OC2OC(C)CC(N(C)C)C2O)C(C)(OC)CC(C)C(=O)C(C)C(O)C1(C)O (centres undefined) (library stock concentration (final ~1000-fold dilution): 10 mM),NF-kB SEAP reporter activity,RAW-Dual [1]; agonist: LPS (TLR4) 0.1 ug/mL,0.99
same,NF-kB SEAP reporter activity,RAW-Dual [1]; [4],0.929
same,NF-kB SEAP reporter activity,RAW-Dual [1]; [5],0.942
same,NF-kB SEAP reporter activity,RAW-Dual [1]; [6],0.932
CCC1OC(=O)C(C)C(OC2CC(C)(OC)C(O)C(C)O2)C(C)C(OC2OC(C)CC(N(C)C)C2O)C(C)(OC)CC(C)C(=O)C(C)C(O)C1(C)O (centres undefined),NF-kB SEAP reporter activity,RAW-Dual [2]; [7],0.947
same,NF-kB SEAP reporter activity,RAW-Dual [2]; [8],0.96
